Legend:
Format in all cases: functional
Plasmodium falciparum [1] = assay: GSK_TCMDC: Inhibition of Plasmodium falciparum 3D7 in whole red blood cells, using parasite LDH activity as an index of growth. Test compounds present at 2uM
Plasmodium falciparum [2] = assay: GSK_TCMDC: Inhibition of Plasmodium falciparum Dd2 in whole red blood cells, using parasite LDH activity as an index of growth. Test compounds present at 2uM
HepG2 = assay: GSK_TCMDC: Percent inhibition of human HepG2 cell line. Test compounds present at 10uM.

Compound | Inhibition (Plasmodium falciparum [1]) [%] | Inhibition (Plasmodium falciparum [2]) [%] | Inhibition (HepG2) [%]
Cc1nc(N)nc(N)c1CCCOc1ccc(Br)cc1 | 97 | 5 | 30
CN(C)c1cc(NC(=O)Nc2ccc(SC(F)(F)F)cc2)c2ccccc2n1 | 100 | 100 | 22
CCCNCc1ccc(-c2ccc(CN(CCOC)C(=O)c3nn(-c4ccccc4)nc3C)cc2)nc1.O=C(O)C(F)(F)F | 99 | 71 | 18
COCCN1CCC(CNCC(C)(C)c2nc(-c3ccc(Cl)c(O)c3)c(-c3ccncc3)[nH]2)CC1.Cl | 100 | 2 | 0
CNCCNCc1cccc(-c2ccc(-c3nc4ccccc4[nH]3)cc2)c1.O=C(O)C(F)(F)F | 99 | 27 | 13
CC(C)C[C@H](NC(=O)c1cc2ccccc2s1)C(=O)N[C@H]1CCN(Cc2ccc(I)c(OCCN3CCCC3)c2)C1.O=C(O)C(F)(F)F | 92 | 88 | 3
COc1ccc(S(=O)(=O)N(c2cc(Br)cc3c2OCC3)S(=O)(=O)c2ccc(OC)c(N3CCN(C)CC3)c2)cc1N1CCN(C)CC1 | 81 | 98 | 67
CC(C)c1ccc(-c2noc(SCC(=O)N(C)c3ccc(F)cc3)n2)cc1 | 84 | 77 | 7
CN(C)[C@@H]1C(O)=C(C(N)=O)C(=O)[C@@]2(O)C(O)=C3C(=O)c4c(O)ccc(C#Cc5ccccn5)c4C[C@H]3C[C@@H]12.Cl | 92 | 75 | 17
COc1ccc(C2CC(c3ccccc3)=NN2C(=O)c2ccc(Br)o2)cc1 (centres undefined) | 96 | 45 | 6
Cc1cc(C)cc(N2C(N)=NC(N)=NC2(C)C)c1.Cl | 93 | 6 | 58
CNCc1cccc(-c2ccc3ccnc(N)c3c2)c1 | 100 | 98 | 20
COc1cc2c(cc1C(F)(F)F)N(C(=O)Nc1cccc(-c3ccc(CN(C)C)cc3)c1)CC2 | 100 | 93 | 95
Cn1c(NC(=O)C2CCC(CNC(=O)c3ccc(O)c(-c4cccc([N+](=O)[O-])c4)c3)CC2)nc2ccccc21 (centres undefined) | 95 | 97 | 6
CCc1nc(N)nc(N)c1-c1ccc(F)c(F)c1 | 98 | 0 | 58
CCCCCCn1c(Sc2ccc(C#N)c([N+](=O)[O-])c2)nnc1-c1ccccc1 | 97 | 41 | 23
Br.CC1(C)NC(N)=NC(=N)N1OCCCO | 96 | 0 | 27
Cc1ccn2c(N(Cc3ccccc3)C(=O)c3ccc(Cl)c(Cl)c3)c(-c3ccccc3)nc2c1 | 95 | 0 | 0
CN(C)CCNC(=O)c1cc2c(-c3ccc(Cl)cc3)nn(C)c2s1 | 98 | 81 | 18
N#Cc1ccc(N2CCN(Cc3cccc(-c4ccc(-c5nc6cc(C(F)(F)F)ccc6[nH]5)cc4)c3)CC2)nc1.O=C(O)C(F)(F)F | 100 | 81 | 39

Compound | Inhibition (Plasmodium falciparum [1]) [%] | Inhibition (Plasmodium falciparum [2]) [%] | Inhibition (HepG2) [%]
O=C(Nc1nc(-c2ccccn2)cs1)c1ccccc1COc1ccccc1 | 83 | 42 | 34
Cc1ccc2nc(N(CCCn3ccnc3)C(=O)C=Cc3cccs3)sc2c1.Cl | 100 | 57 | 22
O=C(c1ccc(O)c(-c2cc(Cl)cc(Cl)c2)c1)N(CCO)CCO | 94 | 62 | 1
CN(Cc1cc(C(F)(F)F)cc(C(F)(F)F)c1)C(=O)C(Cc1ccc(F)cc1)C1CCCNC1 (centres undefined) | 96 | 89 | 10
O=[N+]([O-])c1ccc(Nc2nc(N/N=C/c3cc(Cl)cc(Cl)c3O)nc(Nc3ccccc3)n2)cc1 | 100 | 72 | 29
CCCN(CCC)S(=O)(=O)c1ccc(C(=O)N2CCC(C(=O)OCC)CC2)cc1 | 98 | 41 | 26
O=C(/C=C/c1ccc(Cl)c(Cl)c1)NCCCCCN1CCC(CCNC(=O)Cc2ccc(Cl)cc2)CC1 | 83 | 0 | 45
CN1CCCc2ccc(NC(=O)c3cnc(-c4ccccc4)cn3)cc21 | 87 | 82 | 24
Br.CCOC(=O)c1cc(Cl)cc(Cl)c1OCCCON1C(=N)N=C(N)NC1(C)C | 93 | 97 | 70
O=C(/C=C/c1ccc(C(F)(F)F)cc1)NCCCCCN1CCCN(C(=O)Nc2cccc(Cl)c2)CC1 | 92 | 3 | 16
Cl.N#Cc1ccc2c(c1)CCN(CCC1CCC(NC(=O)c3cc4cccc(Cl)c4[nH]3)CC1)CC2 (centres undefined) | 99 | 78 | 34
O=C1C2C3SC(c4c3ccc3ccccc43)C2C(=O)N1c1ccccc1 (centres undefined) | 96 | 7 | 0
O=[N+]([O-])c1c(O)nc2c(c1O)CCC2 | 97 | 1 | 9
FC(F)(F)Oc1ccc(-c2cnc3ccc(NCc4ccncc4)nn23)cc1 | 97 | 54 | 19
N#Cc1ccc(CN2CCC(Oc3ccc(NC(=O)c4cccs4)cc3Cl)CC2)cc1.O=C(O)C(F)(F)F | 95 | 96 | 26
Nc1ccc(-c2ccc(NC(=O)Nc3cc(C(F)(F)F)ccc3F)cc2)cn1 | 99 | 39 | 0
CCCCCCc1ncc(-c2cc3cc(O)c(-c4ccccc4)cc3oc2=O)s1 | 90 | 63 | 4
CC(=O)Oc1cc(C)ccc1C1CCN(CCCCNC(=O)c2ccc(NC(=O)c3ccc(Cl)cc3)cc2)CC1 | 100 | 57 | 12
CC(C)(CN)c1nc(-c2ccc(Cl)c(O)c2)c(-c2ccncc2)[nH]1.Cl | 97 | 98 | 34
CC(C)CCNc1nc(NCc2ccccc2)c2cc(O)ccc2n1 | 100 | 92 | 25

Compound | Inhibition (Plasmodium falciparum [1]) [%] | Inhibition (Plasmodium falciparum [2]) [%] | Inhibition (HepG2) [%]
C=C[C@]1(C)C[C@@H](OC(=O)c2n[nH]c3ccccc3c2=O)[C@]2(C)[C@H](C)CC[C@]3(CCC(=O)[C@H]32)[C@@H](C)[C@@H]1O | 96 | 84 | 0
CS(=O)(=O)c1cccc(-c2cnc3[nH]cc(-c4ccc(C(=O)O)cc4)c3c2)c1 | 99 | 100 | 6
O=C(O)C(F)(F)F.c1cc(CN2CCN(CCN3CCOCC3)CC2)cc(-c2csc(-c3nc4ccccc4[nH]3)c2)c1 | 100 | 99 | 27
CN1CCc2cc(NS(=O)(=O)c3ccc(-c4ccc(Cl)s4)cc3)c(N3CCCCC3)cc2CC1.Cl | 98 | 29 | 14
Cc1cc(N[C@@H](CC(C)C)C(=O)NCc2cccs2)nc(NCCc2cccs2)n1.O=C(O)C(F)(F)F | 92 | 13 | 0
Cl.Fc1cccc(COc2ccc(Nc3ncnc4sc(C#C[C@H]5CCCN5)cc34)cc2F)c1 | 98 | 17 | 13
COc1cc2nc(NCC3CCCCC3)nc(NCc3ccccc3)c2cc1OC | 100 | 100 | 18
COc1cc2cc(-c3nc4ccccc4[nH]3)c(N)nc2cc1OC.Cl | 100 | 100 | 91
NS(=O)(=O)Cc1cccc(-c2ccnc3ccc(-c4cccc(S(N)(=O)=O)c4)cc23)c1 | 98 | 42 | 39
Cc1ccc(O)cc1Nc1ccnc2ccc(-c3cccc(CN(C)C)c3)cc12 | 100 | 99 | 0
COC(=O)c1cccc(CNCc2cccc(-c3csc(-c4nc5ccccc5[nH]4)c3)c2)c1.O=C(O)C(F)(F)F | 100 | 44 | 0
CCc1cn2c3c(cc(C(=O)N[C@@H](Cc4ccccc4)[C@H](O)CN[C@@H](C)CC)cc13)N(C)S(=O)(=O)CC2.O=CO | 99 | 98 | 2
Brc1ccsc1-c1nc(NCCC(c2ccccc2)c2ccccc2)no1 | 94 | 81 | 17
COc1cc(CC2c3cc(O)c(Cl)cc3CCN2C)c(OC)cc1C.Cl (centres undefined) | 99 | 88 | 10
COc1ccc(OC)c(-c2ccc(=O)n(CC(=O)Nc3cccc4ccccc34)n2)c1 | 100 | 95 | 0
COc1ccc(NC(=O)Nc2cccc(-c3cccc(-c4nc5ccccc5[nH]4)c3)c2)cc1 | 100 | 41 | 41
Cc1nnc(NC(=O)c2cn(-c3ccccc3)nc2-c2ccccc2C)o1 | 93 | 87 | 37
CCOc1cc(C)ccc1C1CCN(CCCCNC(=O)c2cccc(-c3ccc(C(F)(F)F)cc3)c2)CC1 | 99 | 55 | 39
